In PubChem BioAssay (Tox21):
Records with an inconclusive call do not appear. Active and inactive are the calls of the source. Calls follow the shape of the dose curve; as a rule, active = well fitted curve in the direction sought with a large enough effect in the repeat runs; inconclusive = weak or mixed curves; inactive = no such curve, though single readings can be large; an effect the other way counts as inactive or inconclusive.

Columns and labels:
[1] = target: Cytochrome P450 2D6 (Homo sapiens) (UniProt P10635); experiment: Cytochrome P450 Family 2 Subfamily D Member 6 (CYP2D6) small molecule antagonists: luciferase reporter qHTS assay (AID 1671196); also: nearly all actives have a fitted effect of over 50% in size; as to activity change, negative = inhibition: series mostly up to about 120 µM
In short: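 Each well received CYP2D6 with its proluciferin substrate and chemical, sat 10 min, then got NADPH regeneration solution for 1 h at room temperature. Luminescence in RLU served as the activity measure.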

[2] = target: Cytochrome P450 2C19 (Homo sapiens) (UniProt P33261); experiment: Cytochrome P450 Family 2 Subfamily C Member 19 (CYP2C19) small molecule antagonists: luciferase reporter qHTS assay (AID 1671197); also: nearly all actives have a fitted effect of over 65% in size; as to activity change, negative = inhibition: series mostly up to about 120 µM
In short: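 P450-Glo CYP2C19 screening system; proluciferin substrate; DMSO compound stocks; 10 min RT preincubation; NADPH regeneration, 1 h at 37C; luciferin detection reagent, 20 min RT; luminescence as RLU.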

[3] = target: Cytochrome P450 1A2 (Homo sapiens) (UniProt P05177); experiment: Cytochrome P450 Family 1 Subfamily A Member 2 (CYP1A2) small molecule antagonists: luciferase reporter qHTS assay (AID 1671199); also: nearly all actives have a fitted effect of over 50% in size; as to activity change, negative = inhibition: series mostly up to about 120 µM
In short: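 Enzymatic CYP1A2 assay, human, luminescent: 10 min compound–enzyme–substrate preincubation, 1 h NADPH-dependent turnover, 20 min detection step, room temperature throughout. Reduced light indicates lower CYP1A2 activity.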

[4] = target: Voltage-gated inwardly rectifying potassium channel KCNH2 (Homo sapiens) (UniProt Q12809); experiment: Human Ether-a-go-go-Related Gene (hERG) channel small molecule antagonists: fluorescence cell-based qHTS assay (AID 1671200); also: nearly all actives have a fitted effect of over 50% in size;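 as to activity change, negative = inhibition: hERG-expressing U2OS cells given a thallium stimulus after FluxOR II dye loading; series mostly up to about 77 µM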
In short: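 Kinetic two-minute fluorescence traces, sampled at 1 s, were collected following thallium stimulus of U2OS cells (1000 per well) that had been cultured overnight at 37 C and loaded with FluxOR II.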

[5] = target: Cytochrome P450 3A4 (Homo sapiens) (UniProt P08684); experiment: Cytochrome P450 Family 3 Subfamily A Member 4 (CYP3A4) small molecule antagonists: luciferase reporter qHTS assay (AID 1671201); also: nearly all actives have a fitted effect of over 50% in size; as to activity change, negative = inhibition: series mostly up to about 120 µM
In short: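 Proluciferin-to-luciferin conversion by CYP3A4, NADPH-regenerated, 1 h RT; luminescence read as RLU. Ketoconazole as control.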

[6] = target: Cytochrome P450 2C9 (Homo sapiens) (UniProt P11712); experiment: Cytochrome P450 Family 2 Subfamily C Member 9 (CYP2C9) small molecule antagonists: luciferase reporter qHTS assay (AID 1671198); also: nearly all actives have a fitted effect of over 50% in size; as to activity change, negative = inhibition: series mostly up to about 120 µM
In short: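 P450-Glo proluciferin substrate with CYP2C9 enzyme; 10 min RT preincubation, then NADPH regeneration 1 h at 37C; luciferin detection reagent 20 min RT, luminescence in relative luminescence units.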
% is scaled to controls: 0 for no effect and ±100 for the full control effect; potency is read from the fitted curve at half-maximal effect.

Chain of Cytochrome P450 2C9 (Homo sapiens) (P11712 whole entry, looked up): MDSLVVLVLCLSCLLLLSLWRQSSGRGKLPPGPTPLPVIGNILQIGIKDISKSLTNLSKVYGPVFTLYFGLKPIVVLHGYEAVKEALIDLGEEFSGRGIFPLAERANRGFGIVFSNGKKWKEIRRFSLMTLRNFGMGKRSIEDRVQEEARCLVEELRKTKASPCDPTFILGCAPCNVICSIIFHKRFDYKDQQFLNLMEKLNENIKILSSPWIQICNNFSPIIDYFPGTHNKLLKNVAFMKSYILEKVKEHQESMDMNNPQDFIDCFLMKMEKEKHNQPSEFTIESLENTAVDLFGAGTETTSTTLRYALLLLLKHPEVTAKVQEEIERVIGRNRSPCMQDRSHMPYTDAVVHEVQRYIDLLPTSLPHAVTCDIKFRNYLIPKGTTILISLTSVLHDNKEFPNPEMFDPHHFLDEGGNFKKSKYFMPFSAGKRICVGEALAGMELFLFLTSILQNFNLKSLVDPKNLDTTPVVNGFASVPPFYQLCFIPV
Chain of Cytochrome P450 1A2 (Homo sapiens) (P05177 whole entry, looked up): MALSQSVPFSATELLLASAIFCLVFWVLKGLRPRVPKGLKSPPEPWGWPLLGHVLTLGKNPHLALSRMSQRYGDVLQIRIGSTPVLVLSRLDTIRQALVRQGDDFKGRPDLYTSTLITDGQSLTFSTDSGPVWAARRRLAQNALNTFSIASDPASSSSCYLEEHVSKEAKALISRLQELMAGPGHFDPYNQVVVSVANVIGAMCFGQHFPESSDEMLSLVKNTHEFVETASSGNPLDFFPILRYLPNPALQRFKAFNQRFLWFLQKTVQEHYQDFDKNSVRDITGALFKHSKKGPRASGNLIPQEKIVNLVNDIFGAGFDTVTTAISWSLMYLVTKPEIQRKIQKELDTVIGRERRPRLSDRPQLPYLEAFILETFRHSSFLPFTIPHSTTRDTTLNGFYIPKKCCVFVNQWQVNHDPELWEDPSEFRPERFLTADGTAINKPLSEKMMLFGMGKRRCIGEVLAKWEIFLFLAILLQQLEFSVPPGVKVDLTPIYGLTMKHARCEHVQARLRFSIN
Chain of Cytochrome P450 2C19 (Homo sapiens) (P33261 whole entry, looked up): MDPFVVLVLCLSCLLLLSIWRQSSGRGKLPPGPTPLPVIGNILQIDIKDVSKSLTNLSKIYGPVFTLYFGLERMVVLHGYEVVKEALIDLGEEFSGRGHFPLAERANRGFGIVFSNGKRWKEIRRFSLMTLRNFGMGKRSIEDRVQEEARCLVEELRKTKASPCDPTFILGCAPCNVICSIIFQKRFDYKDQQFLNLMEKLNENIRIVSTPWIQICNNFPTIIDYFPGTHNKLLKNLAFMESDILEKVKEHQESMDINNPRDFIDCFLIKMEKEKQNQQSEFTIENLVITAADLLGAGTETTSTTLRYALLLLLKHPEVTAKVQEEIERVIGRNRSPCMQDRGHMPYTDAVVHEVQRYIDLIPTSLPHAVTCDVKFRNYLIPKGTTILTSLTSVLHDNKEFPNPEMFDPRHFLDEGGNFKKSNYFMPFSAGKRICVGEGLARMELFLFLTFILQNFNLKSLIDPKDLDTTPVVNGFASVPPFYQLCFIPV
Chain of Cytochrome P450 3A4 (Homo sapiens) (P08684 whole entry, looked up): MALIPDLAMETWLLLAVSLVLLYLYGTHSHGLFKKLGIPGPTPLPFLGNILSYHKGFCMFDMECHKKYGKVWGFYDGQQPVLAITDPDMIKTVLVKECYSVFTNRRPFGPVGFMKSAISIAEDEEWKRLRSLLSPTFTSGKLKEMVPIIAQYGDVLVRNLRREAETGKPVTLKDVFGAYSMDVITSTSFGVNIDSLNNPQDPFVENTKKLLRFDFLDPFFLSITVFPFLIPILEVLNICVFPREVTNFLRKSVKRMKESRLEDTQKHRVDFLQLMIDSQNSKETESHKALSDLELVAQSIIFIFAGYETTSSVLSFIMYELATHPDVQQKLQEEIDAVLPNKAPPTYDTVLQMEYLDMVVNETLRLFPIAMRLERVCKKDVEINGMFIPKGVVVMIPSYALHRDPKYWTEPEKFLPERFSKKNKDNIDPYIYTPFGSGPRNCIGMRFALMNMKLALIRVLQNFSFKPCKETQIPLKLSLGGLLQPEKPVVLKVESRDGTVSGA
Chain of Cytochrome P450 2D6 (Homo sapiens) (P10635 whole entry, looked up): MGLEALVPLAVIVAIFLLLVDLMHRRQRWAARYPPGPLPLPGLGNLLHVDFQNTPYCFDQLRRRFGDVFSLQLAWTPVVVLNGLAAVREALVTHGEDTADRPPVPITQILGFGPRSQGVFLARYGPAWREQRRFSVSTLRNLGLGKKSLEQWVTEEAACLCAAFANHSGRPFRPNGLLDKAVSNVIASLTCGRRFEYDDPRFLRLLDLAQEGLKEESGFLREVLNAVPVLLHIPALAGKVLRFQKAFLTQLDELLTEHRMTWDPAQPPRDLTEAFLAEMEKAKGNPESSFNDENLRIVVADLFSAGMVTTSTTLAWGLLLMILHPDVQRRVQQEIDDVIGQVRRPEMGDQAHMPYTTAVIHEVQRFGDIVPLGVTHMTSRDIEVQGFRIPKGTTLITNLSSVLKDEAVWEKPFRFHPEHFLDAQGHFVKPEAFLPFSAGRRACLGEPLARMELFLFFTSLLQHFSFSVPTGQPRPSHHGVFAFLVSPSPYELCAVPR
Chain of Voltage-gated inwardly rectifying potassium channel KCNH2 (Homo sapiens) (Q12809 whole entry, looked up): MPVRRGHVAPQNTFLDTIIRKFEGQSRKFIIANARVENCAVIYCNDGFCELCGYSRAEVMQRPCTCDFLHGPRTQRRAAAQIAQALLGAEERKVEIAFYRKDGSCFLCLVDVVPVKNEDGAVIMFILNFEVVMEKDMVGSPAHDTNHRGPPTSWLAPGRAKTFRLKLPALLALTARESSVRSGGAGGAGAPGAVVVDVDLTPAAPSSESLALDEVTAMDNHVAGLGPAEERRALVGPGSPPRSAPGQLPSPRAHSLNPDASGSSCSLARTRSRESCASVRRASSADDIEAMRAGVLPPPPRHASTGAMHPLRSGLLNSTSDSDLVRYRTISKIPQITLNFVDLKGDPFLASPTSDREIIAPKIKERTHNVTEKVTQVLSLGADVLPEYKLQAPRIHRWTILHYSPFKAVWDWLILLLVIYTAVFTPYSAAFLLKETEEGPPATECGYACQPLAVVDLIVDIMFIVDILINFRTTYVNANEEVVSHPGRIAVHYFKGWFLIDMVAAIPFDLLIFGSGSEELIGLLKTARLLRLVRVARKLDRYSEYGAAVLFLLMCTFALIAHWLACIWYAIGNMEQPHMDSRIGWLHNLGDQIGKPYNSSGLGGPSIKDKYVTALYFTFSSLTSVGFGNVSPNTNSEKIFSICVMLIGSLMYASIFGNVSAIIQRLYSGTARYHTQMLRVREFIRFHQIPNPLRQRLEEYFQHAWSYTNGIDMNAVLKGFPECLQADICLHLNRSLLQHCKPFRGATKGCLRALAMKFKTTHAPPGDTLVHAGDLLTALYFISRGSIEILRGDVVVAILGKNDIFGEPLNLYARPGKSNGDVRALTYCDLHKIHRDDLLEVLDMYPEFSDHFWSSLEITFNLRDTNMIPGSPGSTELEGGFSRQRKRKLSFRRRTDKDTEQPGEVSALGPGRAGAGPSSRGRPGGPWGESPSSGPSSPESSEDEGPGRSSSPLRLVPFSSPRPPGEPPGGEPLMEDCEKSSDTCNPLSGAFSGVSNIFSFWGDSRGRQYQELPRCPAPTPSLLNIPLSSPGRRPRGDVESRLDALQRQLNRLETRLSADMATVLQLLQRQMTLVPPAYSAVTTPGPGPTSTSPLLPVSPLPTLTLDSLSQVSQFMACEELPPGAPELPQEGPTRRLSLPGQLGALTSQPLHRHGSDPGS

COCCOCCOCCOC
inactive: Potency [1] | Potency [2] | Potency [3] | Potency [4] | Potency [5]

OC[C@@H](O)[C@H](O)[C@@H](O)[C@@H](O)CO
active: Potency [2] 44.8 µM
inactive: Potency [1] | Potency [6] | Potency [4] | Potency [5]

CC(C)C(=O)c1ccccc1
inactive: Potency [1] | Potency [2] | Potency [6] | Potency [4] | Potency [5]

C=CCCCCCCCCCCC
inactive: activity change, negative = inhibition [1] -22.8% [at 10.5 µM] | activity change, negative = inhibition [6] -1.77% [at 10.5 µM] | activity change, negative = inhibition [3] -6.04% [at 10.5 µM] | activity change, negative = inhibition [4] 6.79% [at 6.97 µM] | activity change, negative = inhibition [5] 4% [at 10.5 µM]

C[C@H](CCC(=O)NCC(=O)O)[C@H]1CC[C@H]2[C@@H]3[C@H](O)C[C@@H]4C[C@H](O)CC[C@]4(C)[C@H]3C[C@H](O)[C@]12C
inactive: Potency [1] | Potency [2] | Potency [3] | Potency [4] | Potency [5]

CCC(O)C(C)(C)C (stereo not given)
inactive: Potency [1] | Potency [2] | Potency [6] | Potency [4] | Potency [5]

CCCCCC(=O)OCC
inactive: Potency [1] | Potency [2] | Potency [6] | Potency [4] | Potency [5]

O=C1OC(=O)c2ccccc21
inactive: Potency [1] | Potency [6] | Potency [3] | Potency [4] | Potency [5]

C[Si]1(C)N[Si](C)(C)N[Si](C)(C)N1
inactive: Potency [1] | Potency [4]
active: Potency [2] 50.2 µM | Potency [6] 63.3 µM | Potency [5] 6.33 µM

O=C(O)C(=O)Nc1cccc(-c2nn[nH]n2)c1
inactive: Potency [1] | Potency [6] | Potency [3] | Potency [4] | Potency [5]

CC(=O)c1ccc2c(c1)CCCC2
active: Potency [3] 35.6 µM
inactive: Potency [1] | Potency [6] | Potency [4] | Potency [5]

CC(C)CCCC(C)CC=O (stereo not given)
active: Potency [2] 79.6 µM
inactive: Potency [1] | Potency [3] | Potency [4] | Potency [5]

CO[Si](CCCS)(OC)OC
inactive: Potency [1] | Potency [6] | Potency [3] | Potency [4]

C/C=C(\C)C(=O)OCC/C=C\CC
inactive: Potency [1] | Potency [2] | Potency [6] | Potency [4] | Potency [5]

CCNC(=O)NCCCOc1cccc(CN2CCCCC2)c1
active: Potency [1] 13.8 µM
inactive: Potency [2] | Potency [3] | Potency [4]

CCCCC(CC)COC(=O)c1ccccc1 (stereo not given)
active: Potency [3] 28.3 µM
inactive: Potency [1] | Potency [2] | Potency [4] | Potency [5]

Cc1ccccc1N1CCN(CCc2nnc3n2CCCC3)CC1
active: Potency [1] 13.8 µM
inactive: Potency [2] | Potency [6] | Potency [4] | Potency [5]

CCCCC(=O)N(C)C
inactive: Potency [1] | Potency [6] | Potency [3] | Potency [4] | Potency [5]

CC(C)=CC(C)(C)C
inactive: Potency [1] | Potency [2] | Potency [6] | Potency [4] | Potency [5]

CCCC(C)CC (stereo not given)
inactive: Potency [1] | Potency [6] | Potency [4] | Potency [5]
active: Potency [3] 35 µM

CC(C)CCCCCCOC(=O)C1CCCCC1C(=O)OCCCCCCC(C)C (stereo not given)
inactive: Potency [1] | Potency [2] | Potency [3] | Potency [4]

C=CC(C)(O)CC/C=C(\C)CC (stereo not given)
inactive: Potency [1] | Potency [4]
active: Potency [2] 40 µM | Potency [5] 22.5 µM

CC(Cl)COP(=O)(OCC(C)Cl)OCC(C)Cl (stereo not given)
inactive: Potency [1] | Potency [4] | Potency [5]
active: Potency [2] 19.9 µM | Potency [3] 22.3 µM

CC1=NN(c2ccc(S(=O)(=O)O)cc2)C(=O)C1N=Nc1ccccc1 (stereo not given)
inactive: Potency [1] | Potency [2] | Potency [3] | Potency [4] | Potency [5]

CC(C)(C)c1ccc(C=O)cc1
inactive: Potency [1] | Potency [2] | Potency [6] | Potency [4] | Potency [5]

COC(=O)CCC(=O)O
inactive: Potency [1] | Potency [6] | Potency [3] | Potency [4] | Potency [5]

FC(F)(F)c1ccc(Cl)cc1Cl
inactive: Potency [1] | Potency [6] | Potency [3] | Potency [4] | Potency [5]

NC(=O)NNC(N)=O
inactive: Potency [1] | Potency [2] | Potency [4] | Potency [5]
active: Potency [6] 79.6 µM

O=C(O)c1ccc(OCCN2CCCCC2)cc1
inactive: Potency [1] | Potency [2] | Potency [6] | Potency [4] | Potency [5]

CCCCC(C)C(=O)O (stereo not given)
active: Potency [2] 39.9 µM | Potency [3] 39.9 µM
inactive: Potency [1] | Potency [4] | Potency [5]

CC(=O)c1ccc(OCC(=O)N2CCCCC2)cc1
inactive: Potency [1] | Potency [6] | Potency [3] | Potency [4] | Potency [5]

CNC(=O)NC
inactive: Potency [1] | Potency [6] | Potency [3] | Potency [4] | Potency [5]

CCOC(=O)CCc1ccccc1
inactive: Potency [1] | Potency [6] | Potency [4] | Potency [5]

CCOC(=O)CC(CC(=O)OCC)(OC(C)=O)C(=O)OCC
active: Potency [6] 28.3 µM
inactive: Potency [1] | Potency [4] | Potency [5]

CN(C)CCCNCCC#N
inactive: Potency [1] | Potency [6] | Potency [4] | Potency [5]

CCOC(=O)CCCCCCCCC(=O)OCC
inactive: Potency [1] | Potency [4] | Potency [5]
active: Potency [6] 31.7 µM | Potency [3] 44.8 µM

CCC(CO)CO
inactive: Potency [1] | Potency [6] | Potency [4] | Potency [5]

COC(OC)C(C)c1ccccc1 (stereo not given)
inactive: Potency [1] | Potency [6] | Potency [4] | Potency [5]

O=C1c2ccccc2-c2ccccc21
inactive: Potency [1] | Potency [4] | Potency [5]
active: Potency [6] 65 µM | Potency [3] 0.58 µM

c1ccccc1
inactive: Potency [1] | Potency [6] | Potency [3] | Potency [4] | Potency [5]

OC(CCN1CCCCC1)(c1ccccc1)c1ccccc1
active: Potency [1] 1.38 µM | Potency [4] 9.52 µM
inactive: Potency [6] | Potency [3] | Potency [5]

CC(=O)/C=C/c1ccco1
inactive: Potency [1] | Potency [6] | Potency [4] | Potency [5]

C=C(C)[C@@H]1CC[C@@H](C)C[C@@H]1O
active: Potency [3] 39.9 µM
inactive: Potency [1] | Potency [6] | Potency [4] | Potency [5]

CC(C)(C)NCCO
inactive: Potency [1] | Potency [6] | Potency [4] | Potency [5]
active: Potency [3] 39.9 µM

NS(=O)(=O)c1ccccc1OC(F)(F)F
inactive: Potency [1] | Potency [6] | Potency [4] | Potency [5]

COc1ccc(N=Nc2cc(C)c(N=Nc3ccc(S(=O)(=O)O)cc3)cc2OC)cc1
inactive: Potency [1] | Potency [4] | Potency [5]
active: Potency [6] 63.3 µM

O=C1NC2NC(=O)NC2N1 (stereo not given)
inactive: Potency [1] | Potency [6] | Potency [4] | Potency [5]
active: Potency [3] 35.6 µM

O=S(=O)(O)CCO
inactive: Potency [1] | Potency [6] | Potency [4] | Potency [5]

CCCCCCCCCCCCCCCCI
inactive: activity change, negative = inhibition [1] -2.1% [at 23.6 µM] | activity change, negative = inhibition [6] -1.09% [at 23.6 µM] | activity change, negative = inhibition [3] -13.6% [at 23.6 µM] | activity change, negative = inhibition [4] 0.683% [at 15.8 µM] | activity change, negative = inhibition [5] -0.102% [at 23.6 µM]

C=C(C)C(=O)OCCCCCCOC(=O)C(=C)C
inactive: Potency [1] | Potency [4] | Potency [5]
active: Potency [6] 35.6 µM | Potency [3] 39.9 µM

CCCCCCCCCCCCCC(=O)OC
inactive: Potency [1] | Potency [6] | Potency [3] | Potency [4] | Potency [5]

NC(Cc1c[nH]c2ccccc12)C(=O)O (stereo not given)
inactive: Potency [4]
active: Potency [1] 17.5 µM | Potency [6] 31.1 µM

Cc1cccc(C(=O)O)c1[N+](=O)[O-]
inactive: Potency [4]
active: Potency [1] 31.8 µM | Potency [3] 63.4 µM

C[C@H](CCC(=O)O)[C@H]1CC[C@H]2[C@@H]3[C@H](O)C[C@@H]4C[C@H](O)CC[C@]4(C)[C@H]3C[C@H](O)[C@]12C
inactive: Potency [1] | Potency [6] | Potency [3] | Potency [4] | Potency [5]

CCOC(=O)C(C)(C)C
inactive: Potency [1] | Potency [6] | Potency [3] | Potency [4] | Potency [5]

C[N+](C)(C)CC(O)CCl (stereo not given)
inactive: Potency [1] | Potency [6] | Potency [3] | Potency [4] | Potency [5]

O=C(O)Cc1cccc(-c2cc(CCCCCCc3ccc(O[C@H]4O[C@H](CO)[C@@H](O)[C@H](O)[C@@H]4O)c(-c4cccc(CC(=O)O)c4)c3)ccc2O[C@H]2O[C@H](CO)[C@@H](O)[C@H](O)[C@@H]2O)c1
inactive: activity change, negative = inhibition [1] 0.276% [at 0.435 µM] | activity change, negative = inhibition [6] 0.681% [at 0.435 µM] | activity change, negative = inhibition [3] -0.131% [at 0.435 µM] | activity change, negative = inhibition [4] -0.102% [at 0.29 µM] | activity change, negative = inhibition [5] 0.205% [at 0.435 µM]

CCCCCCCC/C=C\CCCCCCCC(=O)OC[C@@H](O)[C@H]1OC[C@H](O)[C@H]1O
inactive: Potency [1] | Potency [3] | Potency [4] | Potency [5]
active: Potency [6] 31.7 µM

O=C1CC[C@H](C(=O)N2CCCCC2)N1
inactive: Potency [1] | Potency [6] | Potency [3] | Potency [4] | Potency [5]

Nc1ccc(C(=O)OCC(O)CO)cc1 (stereo not given)
inactive: Potency [1] | Potency [4]
active: Potency [3] 15.5 µM

Cc1ccccc1OCC1CO1 (stereo not given)
inactive: Potency [1] | Potency [6] | Potency [3] | Potency [4] | Potency [5]

Nc1cc(C(=O)O)ccc1Cl
inactive: Potency [1] | Potency [6] | Potency [3] | Potency [4] | Potency [5]

CC(C)CCO
inactive: Potency [1] | Potency [6] | Potency [3] | Potency [4] | Potency [5]

CCCCCCCC[Si](OCC)(OCC)OCC
inactive: Potency [1] | Potency [6] | Potency [3] | Potency [4] | Potency [5]

CCCCCC1CCCC(=O)O1 (stereo not given)
inactive: Potency [1] | Potency [6] | Potency [4] | Potency [5]

O=C(O)c1ccccc1C(=O)Nc1ccc(S(=O)(=O)Nc2nccs2)cc1
inactive: Potency [1] | Potency [6] | Potency [3] | Potency [4] | Potency [5]

CCCCCCCCOC(C)=O
inactive: Potency [1] | Potency [6] | Potency [3] | Potency [4] | Potency [5]
